Bioassay records as filed in PubChem.
This is a sample that favours compounds with a hit; in the whole collection about 2.4% have one here.
WRN inhibitor: qHTS for Inhibitors of WRN Helicase; Bifunctional 3'-5' exonuclease/ATP-dependent helicase WRN (Homo sapiens), Q14191; WRN helicase unwinding, fluorescent forked duplex, kinetic; Potency, µM (highest dose often 114 µM), for inactives: top-dose activity change, negative = inhibition, hits mostly inhibitors; 360,000 compounds, 0.46% hits; further: on the % scale 0 is the no-effect control and ±100 the full control effect; nearly all actives have a fitted effect of over 55% in size
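Primary qHTS, 1536-well format. 20 nM WRN + compound, 15 min RT; start with 100 nM forked fluorophore/quencher duplex, 2 mM ATP (final); kinetic read ex 525/em 598 nm.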
POLI inh: qHTS for Inhibitors of Polymerase Iota | 390,000 compounds, 1% hits | AID 588590, 2011 | Pol iota fluorescent replication assay, 10 min | Potency, µM (series often up to 115 µM), for the others: at the highest dose activity, negative = inhibition, most hits filed as inhibitors | DNA polymerase iota (Homo sapiens), Q9UNA4
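Fluorescent replication assay read twice, at 0 min and 10 min after adding 50 nM (final) substrate. Enzyme (10 nM) and compounds were first incubated 15 min at room temperature; enzyme-free buffer wells were negative controls.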
Pol beta inh: qHTS Assay for Inhibitors of DNA Polymerase Beta | Pol beta primer extension/strand displacement, fluorescence kinetic | P06746 | Potency, µM (top dose mostly 114 µM), inactives show top-dose activity change, negative = inhibition, most hits filed as inhibitors | 340,000 compounds, 1.3% hits; further: on the % scale 0 is the no-effect control and ±100 the full control effect
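10 nM enzyme + cpd, 15 min RT; start with substrate 50 nM final; read 0 min and after 10 min RT. Corrected, normalized data; 4-parameter Hill curve fit.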
FEN1 inhibitor: qHTS Assay for the Inhibitors of Human Flap endonuclease 1 (FEN1) | P39748 | Recombinant FEN1 flap cleavage, fluorescence, 15 min | Potency, µM (doses to about 114 µM), without a hit: at the top dose activity change, negative = inhibition, actives largely listed as inhibitors | 390,000 compounds, 0.35% hits; further: on the % scale 0 is the no-effect control and ±100 the full control effect; nearly all actives have a fitted effect of over 65% in size
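Recombinant FEN1 (10 nM) was preincubated with pin-transferred compounds for 15 min at room temperature, then flap DNA substrate (50 nM final) was added. Plates were read at 0 and 15 min, and normalized concentration–response data were fitted to a four-parameter Hill equation.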
Pol eta inh-1: qHTS for Inhibitors of Polymerase Eta; DNA polymerase eta (Homo sapiens), Q9Y253; recombinant Pol eta, fluorescent DNA replication assay; Potency, µM (series often up to 114 µM), for the others: at the top dose activity change, negative = inhibition, usual class: inhibitors; 390,000 compounds, 1.2% hits; further: on the % scale 0 is the no-effect control and ±100 the full control effect
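Pol eta at 10 nM preincubated with compounds 15 min at room temperature; reaction started with fluorescent substrate (50 nM final) and read kinetically at 0 and 10 min.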
Pol kappa inh-1: qHTS for Inhibitors of Polymerase Kappa | DNA polymerase kappa (Homo sapiens), Q9UBT6 | purified Pol kappa, fluorescent DNA synthesis assay, 10 min | Potency, µM (highest dose often 107 µM), without a hit: at the highest dose activity, negative = inhibition, usual class: inhibitors | 400,000 compounds, 0.53% hits | AID 588579, 2011; further: on the % scale 0 is the no-effect control and ±100 the full control effect
Target sequence (Q9UBT6 whole entry, looked up): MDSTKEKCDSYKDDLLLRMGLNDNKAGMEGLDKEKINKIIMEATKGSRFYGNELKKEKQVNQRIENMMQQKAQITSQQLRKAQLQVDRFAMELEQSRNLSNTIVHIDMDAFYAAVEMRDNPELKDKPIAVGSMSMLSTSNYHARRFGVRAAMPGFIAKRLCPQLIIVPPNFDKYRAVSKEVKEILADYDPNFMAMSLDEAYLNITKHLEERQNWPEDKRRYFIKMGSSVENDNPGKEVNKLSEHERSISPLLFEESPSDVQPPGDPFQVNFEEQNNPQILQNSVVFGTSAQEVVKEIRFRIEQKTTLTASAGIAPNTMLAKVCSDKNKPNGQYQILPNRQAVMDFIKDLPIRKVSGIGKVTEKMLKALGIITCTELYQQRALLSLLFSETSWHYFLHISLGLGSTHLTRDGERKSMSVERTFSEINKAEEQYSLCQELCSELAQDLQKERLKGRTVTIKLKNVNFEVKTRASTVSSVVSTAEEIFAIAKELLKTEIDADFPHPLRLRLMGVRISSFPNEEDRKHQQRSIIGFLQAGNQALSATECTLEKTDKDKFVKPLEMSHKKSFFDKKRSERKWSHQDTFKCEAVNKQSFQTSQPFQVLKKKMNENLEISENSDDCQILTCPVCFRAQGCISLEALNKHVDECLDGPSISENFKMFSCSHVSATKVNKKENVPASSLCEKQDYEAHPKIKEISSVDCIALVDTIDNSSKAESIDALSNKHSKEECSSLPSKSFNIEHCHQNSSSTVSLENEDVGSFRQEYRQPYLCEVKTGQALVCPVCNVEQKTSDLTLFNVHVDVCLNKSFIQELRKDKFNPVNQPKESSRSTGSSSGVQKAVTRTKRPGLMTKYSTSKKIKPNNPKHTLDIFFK
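Kinetic fluorescence readout at 0 and 10 min followed reaction start with substrate at 50 nM final. Beforehand, enzyme (10 nM Pol kappa) stood 15 min with compound at room temperature; buffer-only wells were negative controls.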
TbPGK inh: qHTS for inhibitors of Phosphogylcerate Kinase: Hit Validation Screen. shares compounds with Pol kappa inh-1. TbPGK coupled GAPDH assay, Kinase-Glo luminescence. Potency, µM (series often up to 57.5 µM), for inactives: at the highest dose activity change, negative = inhibition, actives largely listed as inhibitors. 500 compounds, 79% hits. AID 686980, 2013; further: on the % scale 0 is the no-effect control and ±100 the full control effect; nearly all actives have a fitted effect of over 65% in size
POLI cherry-pick: qHTS for Inhibitors of Polymerase Iota: Confirmatory Assay for Cherry-picked Compounds. shares compounds with Pol kappa inh-1. Pol iota primer extension, TAMRA/BHQ fluorescence. Potency, µM, actives largely listed as inhibitors. 1,500 compounds, 77% hits. AID 720496, 2013
Pol kappa inh-2: qHTS for Inhibitors of Polymerase Kappa: Confirmatory Assay for Cherry-picked Compounds; shares compounds with Pol eta inh-1; purified Pol-kappa, fluorescent strand-displacement substrate; Potency, µM, most hits filed as inhibitors; 920 compounds, 76% hits; AID 720501, 2013
Pol eta inh-2: qHTS for Inhibitors of Polymerase Eta: Confirmatory Assay for Cherry-picked Compounds | Potency, µM, usual class: inhibitors | 2,600 compounds, 64% hits | Pol eta primer extension, TAMRA/BHQ fluorescence, 10 min | shares compounds with Pol eta inh-1
* = called active by the depositor; ? = inconclusive; . = not tested or not shown; [ ] = dose if it differs, or a comment. The call rests on the fitted dose curve; in most records, active means well fitted curve in the direction sought with a large enough effect; inconclusive means small, poorly fitted or top-dose-only effect, or another doubt; inactive means no such curve, though single readings can be large; an effect the other way counts as inactive or inconclusive. Potency means the concentration at half of the fitted maximal effect.

SMILES | WRN inhibitor | POLI inh | Pol beta inh | FEN1 inhibitor | Pol eta inh-1 | Pol kappa inh-1 | POLI cherry-pick | Pol eta inh-2 | others
COc1ccccc1NC(=O)c1c(C)cc(C)nc1SCC(=O)c1ccc(Cl)cc1 | . | 13.7% | -1.8% | 15.4% | -19.8% | -11.8% | . | .
C=C(C)C(=O)Nc1cccc(C2=NOC3(C2)C[C@@H](C(N)=O)N(C(=O)CC(c2ccccc2)c2ccccc2)C3)c1 (some centres undefined) | ? | ? | 12.6µM* | -13.0% | 3.98µM* | 35.5µM* | 75.2* | 30.1* | TbPGK inh=3.26µM*
C#CCOCCOCCOCCNc1nc(N2CCN(C(=O)CCCCCCCCCCNC(=O)Cn3cc(CCCCCN)nn3)CC2)nc(N2CCN(C(=O)CCCCCCCCCCNC(=O)[C@@H](CCC(=O)O)n3cc(CCCCCN)nn3)CC2)n1 | 0.4% | ? | . | 6.9% | -15.2% | 16.0% | . | .
Cc1cc(C=O)c(C)n1-c1ccc(Cl)c(C(=O)O)c1 | ? | 5.62µM* | 3.16µM* | ? | 3.16µM* | 22.4µM* | 10.6* | 6.01* | TbPGK inh=11.6µM*
Cc1ccc(CN2C(=O)N/C(=C\c3cccn3-c3cccc(C(=O)O)c3)C2=O)cc1 | 31.6µM* | 14.1µM* | 8.91µM* | ? | 8.91µM* | 50.1µM* | 21.2* | 26.9*
CCOc1ccccc1CNC(=O)Cn1cc2c(n1)-c1c(oc(C(=O)N3CCCC3)c1C)CC2 | . | ? | 17.9% | ? | -20.1% | -4.8% | . | .
Cc1ccc[n+](-c2nc([O-])sc2C=O)c1 | -17.3%[11.6 µM] | ? | ? | -12.5% | 22.4µM* | ? | ? | ?
COc1cccc(C(=O)Oc2ccc(/C=N/Nc3ccc(C(=O)O)cc3)cc2OC)c1 | -8.0%[57.1 µM] | -10.5% | 28.1% | 2.0% | -4.2% | 3.2% | . | .
CC(=O)c1ccc(S(=O)(=O)Nc2cccc(-c3ccc(N4CCCC4)nn3)c2)cc1 | . | ? | -28.0% | -11.9% | ? | -13.7%[60.1 µM] | . | .
CC(=O)c1ccc(NC(=O)c2ccc3c(c2)C(=O)N(c2ccccn2)C3=O)cc1 | -5.5% | 14.7% | -18.4% | -1.3% | -15.3% | 3.2% | . | .
Nc1ccc(S(=O)(=O)Nc2nccs2)cc1N=Nc1ccccc1[N+](=O)[O-] | 25.1µM* | 7.08µM* | . | 50.1µM* | 3.16µM* | 28.2µM* | 75.2* | 19* | Pol kappa inh-2=?
NC(=O)Nc1ccc(/C=C2\C=Cc3ccccc32)cc1 | . | 4.6% | . | -17.4% | . | -10.5% | . | .
Cc1ccc(-n2c(SCC(=O)Nc3c(C)cccc3C)nc(O)c(C)c2=O)cc1 | . | 2.8% | ? | 13.1% | -2.8% | -23.6% | . | .
CCn1c2ccccc2c2cc(NC(=O)COC(=O)c3ccc(NC(=O)CC#N)cc3)ccc21 | ? | 22.4µM* | . | ? | ? | 22.4µM* | ? | 60.1*
Cc1ccc(Sc2ccc(/C=C3/C(=O)NN(c4ccccc4)C3=O)o2)cc1 | -11.4%[11.6 µM] | -96.0% | ? | -5.0% | 22.4µM* | ? | 67* | ? | Pol kappa inh-2=23.8*
CCCCC/C=C\C=C\[C@H](O)CCCCCCCC(=O)O | . | . | . | . | . | 6.3%[19.4 µM] | . | .
CCN(CC)CCOC(=O)c1ccc(NC(=O)c2nn(-c3ccc(C)cc3)c(=O)c3c2c2ccccc2n3C)cc1 | . | ? | 7.94µM* | 3.6% | 79.4µM* | -7.1% | ? | ? | Pol kappa inh-2=?
O=[N+]([O-])c1cc(/C=N/Nc2nc3ccccc3[nH]2)c(O)cc1O | ? | 44.7µM* | 20µM* | ? | 4.47µM* | 39.8µM* | ? | ?
Cc1cc(C)n(CCc2nc(-c3ccco3)cs2)n1 | ? | 14.1µM* | 31.6µM* | -27.7% | 79.4µM* | 70.8µM* | 75.2* | 84.9*
Cc1ccccc1NS(=O)(=O)c1ccc2[nH]cc(C(=O)NCCc3ccccc3)c(=O)c2c1 | . | ? | 44.7µM* | 6.1% | 31.6µM* | -8.5%[60.1 µM] | ? | 47.8*
CCc1ccc(-n2nnc(-c3nc(-c4cccs4)no3)c2N)cc1 | . | 10.3% | -0.1% | 18.2% | -10.8% | -5.7% | . | .
O=C([C@@H]1CC=C[C@@H]2CCN(C3CC3)C(=O)[C@@H]21)N1CCOCC1 | . | 43.7% | . | 20.2% | . | 5.2% | . | .
CC(=O)Nc1ccc(NC(=O)CSc2nc(N)c(NC(=O)c3ccccc3F)c(=O)[nH]2)cc1 | ? | 39.8µM* | ? | -1.7% | 25.1µM* | ? | 67* | ? | Pol kappa inh-2=?
Cn1c(SCC(=O)N/N=C/C=C/c2ccco2)nc2ccccc21 | ? | 35.5µM* | 22.4µM* | ? | 14.1µM* | 79.4µM* | 67* | 75.7*
Cc1cc2oc(C(=O)NCCc3ccc(S(N)(=O)=O)cc3)cc(=O)c2cc1C | -12.5% | 26.5% | 96.4% | 13.5% | -14.6% | 0.6% | . | .
CCCCn1cc(S(=O)(=O)c2ccc(C)cc2)c(=O)c2cc(F)c(N3CCCCC3)cc21 | . | -5.3% | -2.7% | 2.8% | -10.5% | -7.5% | . | .
